Screens as filed in PubChem.
Only some compounds are listed: those with a hit (about 2% of all), similar ones and a draw of the others.
S1P3 antag – S1P3 receptor antagonists, primary screen, cell-based; hit rate 0.27% among 170,000; Sphingosine 1-phosphate receptor 3 (Homo sapiens), Q99500; AID 485, 2006; CHO S1P3 NFAT-BLA reporter, FRET fluorescence, antagonist mode; inhibition, % at 4.98 µM;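 active means inhibition above the plate cutoff, the mean inhibition of test wells on that plate plus 3 SD, cut at about 28% in these data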;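 further: cells challenged with S1P at its EC80 of 0.8 µM; blue over green emission ratio from cleaved BLA substrate after 4 h stimulation; 0% = S1P-stimulated wells and 100% = unstimulated DMSO-only wells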
EP2 mod – EP2 receptor modulators, cAMP readout, primary screen, cell-based, HTRF cAMP, PGE2 stimulation. EP2-expressing cells, cAMP HTRF FRET, PGE2 co-stimulation. induction, % at 25 µM. hit rate 0.83% among 260,000. AID 940, 2007;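 active means compounds whose cAMP rise, as percent of the full-agonist control response, exceeds 60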;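 further: rat C6 glioma line stably carrying human EP2 under a CMV promoter; the protocol text gives 20 µM as final concentration; 100% = response of wells given 1 µM PGE2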
EP2 antag – human EP2 receptor antagonists, primary screen, TR-FRET cAMP, C6 glioma cells; Prostaglandin E2 receptor EP2 subtype (Homo sapiens), P43116; C6 glioma cells expressing human EP2; cells stimulated with saturating PGE2; inhibition, % at 25 µM; hit rate 0.52% among 260,000; AID 1422, 2008;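 active means percent inhibition above 40 after rounding to a whole number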;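 further: rat C6 glioma host cells with rolipram phosphodiesterase inhibitor present; the protocol text gives 20 µM as final concentration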
S1P4 antag – S1P4 receptor antagonists, primary screen, cell-based; Sphingosine 1-phosphate receptor 4 (Homo sapiens), O95977; inhibition, % at 4.98 µM; AID 1510, 2009; hit rate 0.26% among 220,000; S1P4-expressing cells, antagonist mode, reporter read-out; in the data active means inhibition above about 29%;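 further: 0% = wells stimulated with agonist and 100% = vehicle wells without agonist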
S1P4 ag – S1P4 receptor agonists, primary screen, cell-based; activation, % at 4.98 µM; S1P4-expressing cell line, agonist reporter assay; AID 1509, 2009; hit rate 0.35% among 220,000; Sphingosine 1-phosphate receptor 4 (Homo sapiens), O95977; in the data active means activation above about 11%;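 further: 0% = DMSO vehicle and 100% = reference agonist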
S1P4 antag conf – S1P4 receptor antagonists, human, confirmation, cell-based. shares compounds with S1P4 antag. S1P4-expressing cell line, antagonist mode, reporter read-out. inhibition, % at 4.98 µM. hit rate 71% among 520. AID 1524, 2009; in the data active means inhibition above about 30%
S1P1 antagonist – S1P1 receptor antagonists, human, counter-screen for S1P4 antagonist project, cell-based; hit rate 37% among 520; inhibition, % at 4.98 µM; AID 1564, 2009; shares compounds with S1P4 antag; cell-based S1P1 antagonist counterscreen, inhibition; in the data active means inhibition above about 40%;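 further: receptor stimulated with S1P near its EC80; 0% = agonist stimulated wells and 100% = vehicle only wells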
Target sequence (P21453 whole entry, looked up): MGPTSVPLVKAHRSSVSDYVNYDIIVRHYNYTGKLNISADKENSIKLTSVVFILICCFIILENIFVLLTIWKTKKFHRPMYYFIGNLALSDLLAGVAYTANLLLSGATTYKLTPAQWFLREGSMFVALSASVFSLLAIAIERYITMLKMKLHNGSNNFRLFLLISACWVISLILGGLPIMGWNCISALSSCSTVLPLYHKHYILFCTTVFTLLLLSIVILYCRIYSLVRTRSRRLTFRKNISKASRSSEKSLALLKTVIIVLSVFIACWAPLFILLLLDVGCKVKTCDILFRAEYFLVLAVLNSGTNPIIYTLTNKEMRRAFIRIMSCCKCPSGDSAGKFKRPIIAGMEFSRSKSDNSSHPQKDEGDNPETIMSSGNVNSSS
The depositor's hits bear a star; . = no result shown.

SMILES	S1P3 antag	EP2 mod	EP2 antag	S1P4 antag	S1P4 ag	S1P4 antag conf	S1P1 antagonist
Cc1ccc(-c2nnn(CC(=O)N3CCCc4ccccc43)n2)o1	.	-71.7	7.4	.	.	.	.
CCCC(=O)OCCNc1cc(Sc2nc3ccccc3[nH]2)c2nonc2c1[N+](=O)[O-]	-7.5	-84.6	35.4	51.5*	0.7	106.1*	-6.8
COCCCNC(=O)/C=C1\Sc2ccccc2N(Cc2ccccc2F)C1=O	-11.5	-16.1	7.2	65.5*	0.2	0.2	13.3
CC(=O)Oc1ccc(N2C(=O)C3C4C=CC(CO)(O4)C3C2=O)cc1 (centres undefined)	.	-0.6	17.1	-7.1	1.6	.	.
CN1CCCCC1CCN1c2ccccc2Sc2ccc(S(C)=O)cc21 (centres undefined)	0.2	.	17.8	-18.2	1.1	.	.
CCc1nn(CC(=O)N2CCC(C(N)=O)CC2)c(=O)c2cc3sc(C)cc3n12	.	-55.5	.	.	.	.	.
O=C(Nc1cc(Cl)ccc1Oc1ccccc1)c1ccccc1F	-15.2	45.7	10.5	-8.9	-0.8	.	.
CCS(=O)(=O)N1CCC(C(=O)NCCCN2CCCC2)CC1	12.6	26.4	0.8	32.3*	-1.3	12.3	14.8
Oc1[nH]c2ccc(Br)cc2c1N=NC(=S)N1CCOCC1	-3.3	-11.1	7.3	32.7*	-1.3	101.5*	58.3*
CC(=O)OCC1(C)CN(c2ccccc2)N(C(C)=O)C1=O (centres undefined)	-11.5	16.6	5.6	8.3	-0.5	.	.
Cc1ccc2nc(N3C(=O)C(O)=C(C(=O)c4ccco4)C3c3ccco3)sc2c1 (centres undefined)	.	11.8	35.4	.	.	.	.
CC1Cn2c(nnc2-c2cc3ccccc3cc2O)S1 (centres undefined)	-1.6	-15.1	21.9	33.7*	1.1	6.0	26.4
CCN(CC)c1ccc2c(Cl)c(Br)c(=O)oc2c1	27.8	-20.4	22.1	53.1*	0.7	104.2*	74.2*
Cc1ccc(SCCC(=O)N2CCOCC2)cc1	-0.8	21.3	10.2	29.0*	0.3	7.3	5.9
CN1c2ncccc2C(=O)NC12CCN(C(=O)C1CCCO1)CC2 (centres undefined)	.	2.8	.	.	.	.	.
Cn1cc([N+](=O)[O-])c(C(=O)Nc2cc(Oc3ccccc3)cc([N+](=O)[O-])c2)n1	-11.1	-19.9	6.3	37.1*	0.4	111.4*	-3.1
CSc1ccc2c(c1)N(CCCN(C)C)c1ccccc1S2	.	17.0	11.1	.	.	.	.
CCOC(=O)C(C)(C)N(Cc1ccc(C)cc1)S(=O)(=O)c1ccc(Cl)c([N+](=O)[O-])c1	-15.4	5.6	5.8	42.7*	-1.4	80.3*	0.9
CCCN(CC1CC1)C(=S)Nc1ccc(C(C)=O)cc1	5.9	-11.9	2.6	-11.3	1.1	.	.
COc1cc2c(cc1OC)-c1cc(N3CCc4ccccc43)nc(=O)n1CC2	11.7	22.9	6.1	-5.2	0.4	.	.
Cc1cc2c(c(N3CCOCC3)n1)C(=O)OC2	.	-3.9	12.5	35.5*	-0.5	-3.3	-1.1
COc1ccc(C(=O)CSc2nnc(COc3ccc(C#N)cc3)n2-c2ccccc2)cc1	51.4	-14.0	17.1	-1.5	3.5	.	.
CCn1c(C(CC(C)C)NC(=O)Cc2ccccc2F)nc2cccnc21 (centres undefined)	.	7.1	7.2	.	.	.	.
Cc1cc(C)c2[nH]c(=O)c(C(c3nnnn3C(C)(C)C)N(Cc3ccccc3)Cc3ccco3)cc2c1 (centres undefined)	.	16.8	9.2	.	.	.	.
COc1ccc(/C=C/C(=O)c2cc(F)ccc2OC(=O)c2ccccc2OC)cc1OC	25.6	-16.9	9.8	47.4*	0.7	81.9*	98.9*
SMILES	S1P3 antag	EP2 mod	EP2 antag	S1P4 antag	S1P4 ag	S1P4 antag conf	S1P1 antagonist
COC(=O)c1cn(Nc2ncc(C(F)(F)F)cc2Cl)c(=O)c2ccccc12	.	31.1	10.0	37.9*	0.7	31.0*	-2.7
Oc1[nH]c2ccccc2c1N=NC(=S)N1CCOCC1	8.4	3.9	6.8	23.6	-1.6	.	.
Cc1cc(C)c2cc(C(c3nnnn3C3CCCC3)N3CCc4ccccc4C3)c(=O)[nH]c2c1 (centres undefined)	.	16.8	16.3	.	.	.	.
CCOc1cc(CNCCc2ccc(S(N)(=O)=O)cc2)ccc1OCc1ccc(Cl)cc1	.	-51.1	31.9	36.6*	-6.0	39.9*	27.5
COc1ccc(CN(C(=O)c2ccco2)c2ccc(Br)cc2)cc1OC	-17.4	17.5	2.9	-25.8	-0.1	.	.
O=C(Cn1ncc(Cl)c(Cl)c1=O)N1CCOCC1	-5.0	13.6	4.0	44.1*	-4.1	59.5*	26.6
Cc1cc(C)n2c(=O)c3ccc(Cl)cc3nc2c1C#N	-15.3	-19.2	9.7	-2.7	0.2	.	.
O=[N+]([O-])c1ccc(N=Nc2c(Cl)cc(O)cc2Cl)cc1	2.9	-64.4	14.6	30.9*	0.6	67.3*	18.4
Cc1ccc(S(=O)(=O)Nc2cccc3cccnc23)cc1	.	-22.9	4.9	41.6*	4.1	109.9*	98.0*
O=S(=O)(c1ccc(Cl)cc1)c1snnc1-c1ccccc1	.	44.7	12.8	35.8*	-2.1	72.3*	8.3
OC(COc1ccc(CNCCc2ccc(C(F)(F)F)cc2)cc1)CN1CCCCC1 (centres undefined)	-26.0	-66.8	3.0	30.4*	-2.0	41.1*	28.4
Cc1ccc(CNC(=O)CSc2c3c(nc4ccc(Cl)cc24)CCCC3)o1	.	39.6	7.4	35.0*	-1.3	29.1*	6.8
O=c1oc2c(CN3CCCCC3)c(O)ccc2cc1-c1nc2ccccc2[nH]1	42.6	.	.	.	.	.	.
O=C(Nc1ccc2c(c1)ncn2-c1ccccc1)c1ccco1	28.2	3.0	5.3	4.4	1.7	.	.
O=C(/C=C/c1ccccc1)CC(O)(c1ccccc1)C(F)(F)F (centres undefined)	.	-0.2	6.0	46.9*	-2.1	106.2*	41.4*
Cc1noc(/C=C/c2nn(C)cc2Cl)c1[N+](=O)[O-]	-0.3	-47.0	16.8	34.5*	1.2	59.1*	20.7
COc1ccc(-c2cc(-c3ccccc3)c(C#N)c(S(C)=O)n2)cc1 (centres undefined)	.	-15.9	9.3	54.0*	-3.9	85.2*	19.3
O=C(Cn1ncc(Cl)c(Cl)c1=O)N1CCc2ccccc21	-15.6	10.9	3.7	78.9*	-5.1	118.1*	94.3*
CS(=O)(=O)N(CC(=O)N1CCCC1)c1ccc2c(c1)OCO2	.	1.6	8.4	.	.	.	.
N#C/C(=C(/O)c1ccc([N+](=O)[O-])o1)c1nc2ccccc2[nH]1	26.5	-43.2	17.1	-8.3	0.0	.	.
